# According to the supplement of paper PMC4466140:
# Tests used:
# Test in all cases: SPOT peptide array binding signal intensity (averaged, normalized) (arbitrary units (background-subtracted, floor 0; scale differs between SH3 domains)); higher = stronger binding of the SH3 domain to the peptide
# [1] = biological target: AgAbp1
# Summary of the method: (§1)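 GST-fused SH3 domains from four yeast species were expressed in E. coli BL21(DE3), purified on glutathione Sepharose and incubated at 10 μg/ml overnight at 4°C in TBS-based blocking buffer on cellulose membranes carrying synthetic 15-mer peptides, with cysteines replaced by serines. Bound protein was detected with anti-GST antibody, an HRP anti-mouse secondary and luminol, then imaged and quantified with Genespotter. Binding signal is the normalized, background-subtracted spot intensity averaged over replicates, in arbitrary units that differ between domains.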
# [2] = biological target: AgBbc1
# Summary of the method: as §1
# [3] = biological target: AgBem1-D1
# Summary of the method: as §1
# [4] = biological target: AgBzz1-D1
# Summary of the method: as §1
# [5] = biological target: AgBzz1-D2
# Summary of the method: as §1
# [6] = biological target: AgCyk3
# Summary of the method: as §1
# [7] = biological target: AgFus1
# Summary of the method: as §1
# [8] = biological target: AgHof1
# Summary of the method: as §1
# [9] = biological target: AgHse1
# Summary of the method: as §1
# [10] = biological target: AgLsb1
# Summary of the method: as §1
# [11] = biological target: AgLsb4
# Summary of the method: as §1
# [12] = biological target: AgMyo5
# Summary of the method: as §1
# [13] = biological target: AgNbp2
# Summary of the method: as §1
# [14] = biological target: AgRvs167
# Summary of the method: as §1
# [15] = biological target: AgSho1
# Summary of the method: as §1
# [16] = biological target: AgSla1-D1-D2
# Summary of the method: as §1
# [17] = biological target: AgSla1-D3
# Summary of the method: as §1
# [18] = biological target: CaAbp1-D1
# Summary of the method: as §1
# [19] = biological target: CaAbp1-D2
# Summary of the method: as §1
# [20] = biological target: CaBbc1
# Summary of the method: as §1
# [21] = biological target: CaBem1-D1
# Summary of the method: as §1
# [22] = biological target: CaBzz1-D1
# Summary of the method: as §1
# [23] = biological target: CaBzz1-D2
# Summary of the method: as §1
# [24] = biological target: CaCyk3
# Summary of the method: as §1
# [25] = biological target: CaFus1
# Summary of the method: as §1
# [26] = biological target: CaHof1
# Summary of the method: as §1
# [27] = biological target: CaHse1
# Summary of the method: as §1
# [28] = biological target: CaLsb1
# Summary of the method: as §1
# [29] = biological target: CaLsb4
# Summary of the method: as §1
# [30] = biological target: CaMyo5
# Summary of the method: as §1
# [31] = biological target: CaNbp2
# Summary of the method: as §1
# [32] = biological target: CaRvs167
# Summary of the method: as §1
# [33] = biological target: CaRvs167-3
# Summary of the method: as §1
# [34] = biological target: CaSho1
# Summary of the method: as §1
# [35] = biological target: CaSla1-D1-D2
# Summary of the method: as §1
# [36] = biological target: CaSla1-D3
# Summary of the method: as §1
# [37] = biological target: ScAbp1
# Summary of the method: as §1
# [38] = biological target: ScBbc1
# Summary of the method: as §1
# [39] = biological target: ScBem1-D1
# Summary of the method: as §1
# [40] = biological target: ScBzz1-D1
# Summary of the method: as §1
# [41] = biological target: ScBzz1-D2
# Summary of the method: as §1
# [42] = biological target: ScCyk3
# Summary of the method: as §1
# [43] = biological target: ScFus1
# Summary of the method: as §1
# [44] = biological target: ScHof1
# Summary of the method: as §1
# [45] = biological target: ScHse1
# Summary of the method: as §1
# [46] = biological target: ScLsb1
# Summary of the method: as §1
# [47] = biological target: ScLsb2
# Summary of the method: as §1
# [48] = biological target: ScLsb3
# Summary of the method: as §1
# [49] = biological target: ScLsb4
# Summary of the method: as §1
# [50] = biological target: ScMyo3
# Summary of the method: as §1
# [51] = biological target: ScMyo5
# Summary of the method: as §1
# [52] = biological target: ScNbp2
# Summary of the method: as §1
# [53] = biological target: ScPex13
# Summary of the method: as §1
# [54] = biological target: ScRvs167
# Summary of the method: as §1
# [55] = biological target: ScSho1
# Summary of the method: as §1
# [56] = biological target: ScSla1-D1-D2
# Summary of the method: as §1
# [57] = biological target: ScSla1-D3
# Summary of the method: as §1
# [58] = biological target: SpAbp1-D1
# Summary of the method: as §1
# [59] = biological target: SpBbc1
# Summary of the method: as §1
# [60] = biological target: SpBzz1-D1
# Summary of the method: as §1
# [61] = biological target: SpBzz1-D2
# Summary of the method: as §1
# [62] = biological target: SpCyk3
# Summary of the method: as §1
# [63] = biological target: SpHof1
# Summary of the method: as §1
# [64] = biological target: SpHof1-2
# Summary of the method: as §1
# [65] = biological target: SpHof1-3
# Summary of the method: as §1
# [66] = biological target: SpHse1
# Summary of the method: as §1
# [67] = biological target: SpLsb1
# Summary of the method: as §1
# [68] = biological target: SpLsb4
# Summary of the method: as §1
# [69] = biological target: SpMyo1
# Summary of the method: as §1
# [70] = biological target: SpNbp2
# Summary of the method: as §1
# [71] = biological target: SpPex13
# Summary of the method: as §1
# [72] = biological target: SpRvs167
# Summary of the method: as §1
# [73] = biological target: SpSla1-D1-D2
# Summary of the method: as §1
# [74] = biological target: SpSla1-D3
# Summary of the method: as §1
binder,measurement,setting,value
SKSRLLIELPEGFFT,SPOT peptide array binding signal intensity,[1],2
same,SPOT peptide array binding signal intensity,[2],0.5
same,SPOT peptide array binding signal intensity,[3],≤ 0
same,SPOT peptide array binding signal intensity,[4],59
same,SPOT peptide array binding signal intensity,[5],78
same,SPOT peptide array binding signal intensity,[6],1
same,SPOT peptide array binding signal intensity,[7],322
same,SPOT peptide array binding signal intensity,[8],18.5
same,SPOT peptide array binding signal intensity,[9],16
same,SPOT peptide array binding signal intensity,[10],≤ 0
same,SPOT peptide array binding signal intensity,[11],46
same,SPOT peptide array binding signal intensity,[12],≤ 0
same,SPOT peptide array binding signal intensity,[13],≤ 0
same,SPOT peptide array binding signal intensity,[14],0.5
same,SPOT peptide array binding signal intensity,[15],≤ 0
same,SPOT peptide array binding signal intensity,[16],67
same,SPOT peptide array binding signal intensity,[17],0.25
same,SPOT peptide array binding signal intensity,[18],≤ 0
same,SPOT peptide array binding signal intensity,[19],≤ 0
same,SPOT peptide array binding signal intensity,[20],19.5
same,SPOT peptide array binding signal intensity,[21],8.5
same,SPOT peptide array binding signal intensity,[22],82.5
same,SPOT peptide array binding signal intensity,[23],18.8
same,SPOT peptide array binding signal intensity,[24],≤ 0
same,SPOT peptide array binding signal intensity,[25],1020
same,SPOT peptide array binding signal intensity,[26],≤ 0
same,SPOT peptide array binding signal intensity,[27],5.25
same,SPOT peptide array binding signal intensity,[28],≤ 0
same,SPOT peptide array binding signal intensity,[29],≤ 0
same,SPOT peptide array binding signal intensity,[30],117
same,SPOT peptide array binding signal intensity,[31],34.5
same,SPOT peptide array binding signal intensity,[32],1.83
same,SPOT peptide array binding signal intensity,[33],51.8
same,SPOT peptide array binding signal intensity,[34],56.5
same,SPOT peptide array binding signal intensity,[35],≤ 0
same,SPOT peptide array binding signal intensity,[36],22
same,SPOT peptide array binding signal intensity,[37],≤ 0
same,SPOT peptide array binding signal intensity,[38],1
same,SPOT peptide array binding signal intensity,[39],11.5
same,SPOT peptide array binding signal intensity,[40],75.5
same,SPOT peptide array binding signal intensity,[41],125
same,SPOT peptide array binding signal intensity,[42],7
same,SPOT peptide array binding signal intensity,[43],317
same,SPOT peptide array binding signal intensity,[44],1.5
same,SPOT peptide array binding signal intensity,[45],89
same,SPOT peptide array binding signal intensity,[46],≤ 0
same,SPOT peptide array binding signal intensity,[47],≤ 0
same,SPOT peptide array binding signal intensity,[48],≤ 0
same,SPOT peptide array binding signal intensity,[49],≤ 0
same,SPOT peptide array binding signal intensity,[50],1
same,SPOT peptide array binding signal intensity,[51],0.5
same,SPOT peptide array binding signal intensity,[52],≤ 0
same,SPOT peptide array binding signal intensity,[53],≤ 0
same,SPOT peptide array binding signal intensity,[54],0.667
same,SPOT peptide array binding signal intensity,[55],145
same,SPOT peptide array binding signal intensity,[56],≤ 0
same,SPOT peptide array binding signal intensity,[57],15
same,SPOT peptide array binding signal intensity,[58],≤ 0
same,SPOT peptide array binding signal intensity,[59],≤ 0
same,SPOT peptide array binding signal intensity,[60],68.5
same,SPOT peptide array binding signal intensity,[61],0.25
same,SPOT peptide array binding signal intensity,[62],1
same,SPOT peptide array binding signal intensity,[63],204
same,SPOT peptide array binding signal intensity,[64],13.5
same,SPOT peptide array binding signal intensity,[65],7.5
same,SPOT peptide array binding signal intensity,[66],45.5
same,SPOT peptide array binding signal intensity,[67],≤ 0
same,SPOT peptide array binding signal intensity,[68],≤ 0
same,SPOT peptide array binding signal intensity,[69],0.5
same,SPOT peptide array binding signal intensity,[70],≤ 0
same,SPOT peptide array binding signal intensity,[71],≤ 0
same,SPOT peptide array binding signal intensity,[72],2
same,SPOT peptide array binding signal intensity,[73],≤ 0
same,SPOT peptide array binding signal intensity,[74],≤ 0
